Among all 2,300 compounds or so, about 330 (14%) showed activity. Only a sample is shown. Unmarked numbers belong to inactive results.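 How the source made its calls: active = median modified Z-score above 1.96; inactive = 1.96 or below.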
What follows are molecules tested on HepG2 Srxn1-GFP reporter cells (+30 nM CDDO-Me) (assay: Srxn1-GFP intensity median modified Z-score relative to plate median; higher = stronger NRF2 / oxidative stress reporter activation, active = hit call of the paper). Conditions: 10 µM; exposure time: 24h.
Outline: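 HepG2 Srxn1-GFP BAC reporter cells were seeded at 20,000 per well in 96-well plates and co-exposed for 24 h to compound at 10 μM and an NRF2 activator at 30 nM, with DMSO at ≤0.1%, in three replicate plates. Cells were fixed with formaldehyde, stained with Hoechst and imaged by confocal microscopy, and cytoplasmic GFP was measured per cell, with images holding under 100 cells discarded. The reported value is the median over replicates of each plate's modified Z-score of GFP intensity. For this score, scaling used 1.4826 × median absolute deviation.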

| SMILES | Srxn1-GFP intensity median modified Z-score |
| --- | --- |
| Cc1ccc(-n2c(C)cc(C(=O)COC(=O)C3CC4C=CC3C4)c2C)cc1C (stereo unspecified) | 0.589 |
| COc1ccc2c(c1)OCC(Cc1ccc(OC)c(OC(C)=O)c1)C2=O (stereo unspecified) [euspeclibcmpd1962] | 1.39 |
| COc1ccc(-c2oc3cc(OC)c(OC)c(OC)c3c(=O)c2OC)cc1 [euspeclibcmpd1578] | 0.25 |
| CCCCOc1ccc(CC(O)=NO)cc1 [euspeclibcmpd1071] | 1.55 |
| OC[C@H]1O[C@H](Oc2cc(O)cc(C=Cc3ccc(O)cc3)c2)[C@H](O)[C@@H](O)[C@@H]1O [euspeclibcmpd1401] | -0.514 |
| CC[C@H](/C=C/C(C)C1CCC2C3CC=C4CC(=O)CC[C@]4(C)C3CC[C@]12C)C(C)C (stereo partly drawn) [euspeclibcmpd1667] | -0.11 |
| CC1C2C(CC3C4CC[C@H]5C[C@@H](O)CC[C@]5(C)C4CC(=O)[C@@]32C)O[C@]12CC[C@@H](C)CO2 (stereo partly specified) [euspeclibcmpd1427] | -0.425 |
| CC(=O)C1(O)CCC2C3CC(C)=C4CC(=O)C=CC4(C)C3(F)C(O)CC21C (stereo unspecified) [euspeclibcmpd1970] | -0.646 |
| N#Cc1ccc2[nH]cc(CCCCN3CCN(c4ccc5oc(C(N)=O)cc5c4)CC3)c2c1 [euspeclibcmpd2178] | 0.321 |
| COC(=O)C1OC(=O)C2OC23[C@@]1(C)CCC1[C@]2(C)C(C[C@@H](O)[C@]13C)C(C)(C)[C@H](OC(C)=O)C[C@@H]2OC(C)=O (stereo partly specified) [euspeclibcmpd2102] | -0.135 |
| CON=C(C(=O)NC1C(=O)N2C(C(=O)O)=C(C[N+]3(C)CCCC3)CSC12)c1csc(=N)[nH]1 (stereo unspecified) [euspeclibcmpd504] | 35.8 (active) |
| CC1(C)O[C@@H]2CC3C4CC=C5CC(=O)C=C[C@]5(C)[C@@]4(F)[C@@H](O)C[C@]3(C)[C@]2(C(=O)CO)O1 (stereo partly specified) [euspeclibcmpd303] | -0.909 |
| O=C1OCCN1/N=C/c1ccc([N+](=O)[O-])o1 [euspeclibcmpd134] | 2.95 (active) |
| O=c1c(-c2cc(O)c(O)c(O)c2)coc2cc(O)c(O)c(O)c12 [euspeclibcmpd1958] | -0.398 |
| CCN(CC)CCOC(=O)C(Cc1cccc2ccccc12)CC1CCCO1 (stereo unspecified) [euspeclibcmpd577] | 3.61 (active) |
| COC(=O)[C@H]1[C@H]2C[C@@H]3c4[nH]c5cc(OC)ccc5c4CCN3C[C@H]2C[C@@H](OC(=O)c2cc(OC)c(OC)c(OC)c2)[C@@H]1OC [euspeclibcmpd2385] | 6.53 (active) |
| CCC(=O)c1c(O)cc(O)cc1O [euspeclibcmpd1034] | 0.366 |
| Cc1cnc(C(=O)O)c[n+]1[O-] [euspeclibcmpd1196] | -0.419 |
| CN1CCC(=C2c3ccccc3C=Cc3ccccc32)CC1 [euspeclibcmpd890] | 7.54 (active) |
| Cc1cc(=O)c(C(=O)NC(C(=O)NC2C(=O)N3C(C(=O)O)=C(CSc4nnnn4C)CSC23)c2ccc(O)cc2)c[nH]1 (stereo unspecified) [euspeclibcmpd2006] | -0.441 |
| O=C1/C(=C/c2cccs2)CSC/C1=C/c1cccs1 | 13.2 (active) |

| SMILES | Srxn1-GFP intensity median modified Z-score |
| --- | --- |
| NC[C@H]1O[C@H](O[C@H]2[C@H](O)[C@@H](O[C@H]3O[C@H](CO)[C@@H](O)[C@H](N)[C@H]3O)[C@H](N)C[C@@H]2N)[C@H](N)[C@@H](O)[C@@H]1O [euspeclibcmpd351] | 0.19 |
| CC(=O)O[C@H]1CC2CCC3C(CC[C@@]4(C)C3C[C@H]([N+]3(C)CCCCC3)[C@@H]4OC(C)=O)[C@@]2(C)C[C@@H]1N1CCCCC1 (stereo partly specified) [euspeclibcmpd853] | -0.182 |
| CC1OC(n2cc(F)c(=O)[nH]c2=O)C(O)C1O (stereo not drawn) [euspeclibcmpd1997] | -0.334 |
| CC1CC[C@@]23CC[C@]4(C)[C@@](CCC5[C@@]6(C)CCC(=O)C(C)(C)C6CC[C@]54C)(OC2=O)C3C1C (stereo partly specified) [euspeclibcmpd1366] | -0.221 |
| O=C(O)CCCCCCCC(O)C(O)CCCCCCO (stereo not drawn) [euspeclibcmpd1577] | -0.245 |
| O=C(O)C1=C(CCO)O[C@@H]2CC(=O)N12 [euspeclibcmpd2294] | 0.746 |
| CC[C@H](CCC(C)[C@H]1CCC2C3CCC4C[C@@H](O)CC[C@]4(C)C3CC[C@@]21C)C(C)C (stereo partly specified) [euspeclibcmpd1543] | -0.389 |
| O=c1ccc2ccc(O)cc2o1 [euspeclibcmpd1541] | -0.459 |
| CN(C)c1ccc2nc3ccc(N(C)C)cc3[s+]c2c1 [euspeclibcmpd789] | 9.06 (active) |
| CC(C=C/C=C(C)/C=C/C1=C(C)CCCC1(C)C)=CC(=O)O [euspeclibcmpd2414] | 3.46 (active) |
| CC(C)(C)c1ccc(C(=O)N/N=C/c2ccc([N+](=O)[O-])o2)cc1 | 1.17 |
| CC(C)C(=O)C1C(=O)O[C@@H](c2ccoc2)[C@]2(C)C(O)[C@@H](O)[C@@]34OC5(C)OC67CC(C)(C(O)[C@]6(O)[C@@H](O)[C@]3(O5)C12)[C@H](CC(=O)O)[C@]74C (stereo partly specified) [euspeclibcmpd1385] | -0.12 |
| CC[C@]1(O)CC2CN(CCc3c([nH]c4ccccc34)[C@@](C(=O)OC)(c3cc4c(cc3OC)N(C=O)[C@H]3[C@@](O)(C(=O)OC)[C@H](OC(C)=O)[C@]5(CC)C=CCN6CC[C@]43[C@@H]65)C2)C1 (stereo partly specified) [euspeclibcmpd836] | 27.5 (active) |
| CC(=O)NC(CS)C(=O)O (stereo unspecified) [euspeclibcmpd14] | -0.532 |
| Cc1cc(=O)oc2cc(O)ccc12 [euspeclibcmpd929] | 0.128 |
| NC(C=O)C(O)NNCc1ccc(O)c(O)c1O (stereo unspecified) [euspeclibcmpd32] | -0.0581 |
| CC(=O)Nc1ccc(S(=O)(=O)N=c2o[nH]c(C)c2C)cc1 [euspeclibcmpd798] | -0.176 |
| CC(=O)Oc1ccc2c(C)cc(=O)oc2c1 [euspeclibcmpd2400] | -0.419 |
| CC(=O)OCC(OC(C)=O)C(OC(C)=O)C(OC(C)=O)C(OC(C)=O)C(COC(C)=O)OC(C)=O (stereo unspecified) [euspeclibcmpd1364] | -0.434 |
| Cc1n[nH]c(=NS(=O)(=O)c2ccc(N)cc2)s1 [euspeclibcmpd277] | -0.64 |
| N=c1[nH]c(=S)c2nc[nH]c2[nH]1 [euspeclibcmpd292] | 28.2 (active) |

| SMILES | Srxn1-GFP intensity median modified Z-score |
| --- | --- |
| COC1=C(C)C2CC(=O)O[C@@H]3C[C@H]4C(C)=CC(OC)C(=O)[C@]4(C)C(C1=O)[C@]23C (stereo partly drawn) [euspeclibcmpd1498] | 0.142 |
| CC(=O)O[C@H]1CC[C@@]2(C)C(=CCC3C2CC[C@@]2(C)C3CC[C@@H]2C(C)CCCC(C)C)C1 (stereo partly specified) [euspeclibcmpd2217] | -0.115 |
| CC1(C)OC(=O)NC1=O [euspeclibcmpd99] | 0.00531 |
| N=c1[nH]c(=O)c2c(CCc3ccc(C(=O)NC(CCC(=O)O)C(=O)O)cc3)c[nH]c2[nH]1 (stereo unspecified) [euspeclibcmpd2345] | -0.108 |
| CON(C)C(=O)c1cc(-c2ccccc2)nc2ccccc12 | 1.63 |
| COc1cc(C)c(C(=O)Oc2cc(C)c(C(=O)O)c(O)c2C)c(OC)c1C [euspeclibcmpd1550] | 1.38 |
| CCN(CC)CCCC(C)N=c1cc[nH]c2cc(Cl)ccc12 (stereo not drawn) [euspeclibcmpd325] | -0.157 |
| CC(=O)N1CCc2cc(C(=O)C(C)Sc3nnc4c(Cl)cc(Cl)cn34)ccc21 (stereo unspecified) | 1.9 |
| CCN(CC)CCNC(=O)c1cc(S(C)(=O)=O)ccc1OC [euspeclibcmpd525] | -0.717 |
| C=CCSCC=C [euspeclibcmpd1525] | 2.8 (active) |
| CC(C)c1c(O)c(-c2cc3c(c(C(C)C)c2O)CCC2C(C)(C)CCC[C@]32C)cc2c1CCC1C(C)(C)CCC[C@]21C (stereo partly specified) [euspeclibcmpd1653] | -0.248 |
| CN(C/C=C/c1ccccc1)Cc1cccc2ccccc12 [euspeclibcmpd791] | 0.553 |
| CC(C)=CCCC1(C)C=Cc2c(O)c3c(c(CC=C(C)C)c2O1)OC12C(=CCCC1C(C)(C)O[C@@]2(C=CC(C)C(=O)O)C(=O)O)C3=O (stereo partly specified) [euspeclibcmpd1701] | 6.67 (active) |
| CC(=O)O/C1=C2\C(C)[C@@H](OC(=O)C(O)[C@@H](NC(=O)c3ccccc3)c3ccccc3)C[C@@](O)([C@@H](OC(=O)c3ccccc3)C3[C@](C)(C1=O)[C@@H](O)C[C@H]1OC[C@@]31OC(C)=O)C2(C)C (stereo partly specified) [euspeclibcmpd631] | 0.274 |
| CS(=O)(=O)c1ccc([C@H](O)[C@H](CF)NC(=O)C(Cl)Cl)cc1 [euspeclibcmpd827] | -0.193 |
| CC(=O)Nc1ccc(OC(=O)c2ccccc2O)cc1 [euspeclibcmpd1988] | -0.258 |
| NC(=O)C(c1ccccc1)(c1ccccc1)C1CCN(CCc2ccc3c(c2)CCO3)C1 (stereo unspecified) [euspeclibcmpd914] | -0.0168 |
| COc1ccc(-c2cc(=O)c3c(O)cc(OC)c(OC)c3o2)c(OC)c1 [euspeclibcmpd1657] | 0.259 |
| CC(=O)OC1CCC23C(=O)OC45CCC(c6coc(O)c6)C4(C)CCC2C5CCC3(O)C1 (stereo unspecified) [euspeclibcmpd1387] | -1.25 |
